Source: PubChem BioAssay
Shown are actives, neighbours in structure and some others; about 1.7% of the full set was active somewhere.
USP1-UAF1 inh: Inhibitors of USP1/UAF1: Primary Screen; AID 743255, 2014; Potency, µM (titrated, usually from 57.1 µM), for inactives: top-dose activity change, negative = inhibition, hits mostly inhibitors; recombinant USP1/UAF1, Ub-Rhodamine cleavage fluorescence; Ubiquitin carboxyl-terminal hydrolase 1 (Homo sapiens), O94782; actives 0.23% (n = 390,000); active = well fitted inhibition curve with a large enough effect; inconclusive = small, poorly fitted or top-dose-only effect; inactive = no such curve, though single readings can be large or run the other way; note: potency is the fitted concentration of half-maximal effect; nearly all actives have a fitted effect of over 60% in size
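In this screen, compounds sit with the deubiquitinase complex (1nM) for 15 min at room temperature before Ub-Rho is added at 150nM final. Fluorescence rise is then followed for 6 reads every 60 seconds.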
hERG WT inh: qHTS for Inhibitors of KCHN2 3.1: Wildtype qHTS | actives 0.37% (n = 340,000) | activity change, % at 1.84 µM | U2OS, BacMam KCNH2, thallium flux FluxOr; hits give low values;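 active = maximum activity change below -70%; inconclusive = maximum activity change between -70% and -50%; inactive = maximum activity change above -50%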
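U2OS cells were transduced with wild-type KCNH2 virus (2.03 x 10^8 / mL) for 4 h at room temperature, then cultured overnight at 37 C. Thallium flux was read with FluxOr dye. Rate constants were normalized to DMSO controls.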
KCNH2 3.1 block: qHTS for Inhibitors of KCHN2 3.1: Mutant qHTS | actives 0.95% (n = 340,000) | Potassium voltage-gated channel subfamily H member 2, brain isoform KCNH2 3.1 (human) | activity change, % (tested at about 1.8 µM) | U2OS KCNH2 3.1, thallium flux FluxOr; hits give low values | AID 720553, 2013;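 active = maximum activity change below -70%; inconclusive = maximum activity change from -70% to -50%; inactive = maximum activity change above -50%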;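 note: thallium influx rate constant from kinetic fluorescence after stimulation buffer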
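Measured as rate of thallium-driven FluxOr signal in transduced U2OS cells carrying the 3.1 channel, read kinetically for 2 min upon stimulation; values are rate constants scaled to DMSO control wells.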
Giardia killer: Small Molecules that selectively kill Giardia lamblia: qHTS; Giardia lamblia trophozoite viability; activity change, % at 7.66 µM, hits read low; actives 0.15% (n = 340,000); AID 540267, 2011; in the data active = activity change below about -80%; inconclusive = between about -30% and that limit;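 note: parasites exposed to compound for two days anaerobically before the ATP read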
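Giardia trophozoites, 100 cells per well, were exposed to compounds for 48 hrs at 37 deg C under anaerobic conditions; viability was then read as ATP content by bioluminescence after 15-30 min at room temperature.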
FBPA coupling cs: qHTS Assay for Inhibitors of Fructose-1,6-bisphosphate Aldolase from Giardia Lamblia: Coupling assay counterscreen; coupling enzyme system counterscreen, AmpLite Red fluorescence; activity change, negative = inhibition, % at 58.2 µM, hits read low; actives 0.67% (n = 290,000); AID 2472, 2010; in the data active = activity change below about -30%
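Fluorescence at 525 nm excitation and 598 nm emission measured inhibition of the coupled detection system without aldolase. Compounds (at 57.5 uM final) were preincubated 10 min at room temperature with coupling enzyme reagent before a 20 min substrate/AmpLite Red step.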
Active calls of the source: *; ? = inconclusive; nt = no result shown. % is set by controls: 0 for no effect and ±100 for the full control effect.

SMILES	USP1-UAF1 inh	hERG WT inh	KCNH2 3.1 block	Giardia killer	FBPA coupling cs
CC(C)(C)c1ccc(OCCCN2CCCC2)cc1	7%	40	-86*	2	1
O=C(Nc1cccc2ccccc12)/C(=C/c1cccc([N+](=O)[O-])c1)NC(=O)c1cccs1	-2%	-15	-89*	-9	-1
COC(=O)CCC(=O)OC1(C)C(=O)C=C2C=C(C3CC3)N(c3ccc(OC)cc3)C=C2C1=O (configuration not stated)	nt	nt	nt	nt	-41*
CNC[C@@H]1OCc2ccccc2-c2c(n(C)c3ccccc23)C(=O)N([C@H](C)CO)C[C@H]1C	-20%	6	8	nt	nt
COC(=O)CN1C(c2ccc(OC)cc2)=Nc2ccc(Cl)cc2C1c1ccccc1 (configuration not stated)	-14%	9	-96*	2	-1
O=C(COc1ncnc2ccc(Br)cc12)Nc1ccc(N2CCOCC2)cc1	-11%	4	-2	1	-1
S=C(NCc1ccccc1)Nc1ccc2ccccc2c1	-22%	6	18	0	nt
O=C(CSc1nnc(-c2ccco2)c(-c2ccco2)n1)Nc1ccccc1	-14%	0	-1	-6	-30*
CCc1ccc(-c2cc(C)no2)cc1S(=O)(=O)Nc1ccc(Cl)cc1	-17%	nt	nt	nt	nt
CCN(Cc1ccc(OC)c(COC)c1)CC1CCCN(CCc2cccc(OC)c2)C1 (configuration not stated)	4%	42	-9	12	-1
CC(C)OCCCN1C=C2C(=O)C(C)(OC(=O)C3CCCC3)C(=O)C=C2C=C1c1ccsc1 (configuration not stated)	nt	nt	nt	nt	-41*
CC(=O)OCCCNc1cc(Sc2nc3ccccc3s2)c2nonc2c1[N+](=O)[O-]	-18%	-6	1	9	-35*
O=C(N/N=C/c1cccc(Oc2ccccc2)c1)c1cccc(Br)c1	-17%	6	-3	-2	nt
Oc1ccc(/C=N/NC(=S)Nc2cccnc2)c(O)c1O	?	-3	-16	10	-63*
CCCCn1c(SCC(=O)NCCOC)nc2ccc(N3CCOCC3)cc2c1=O	-16%	1	2	-6	-37*
O=S(=O)(c1ccccc1Cl)N1CCN(c2nc(-c3ccccc3)nc3ccccc23)CC1	nt	nt	nt	10	nt
O=C(NCc1ccccn1)C(=O)N/N=C/c1ccc2c(c1)OCO2	-19%	-7	-106*	-10	0
CCOC(=O)CNS(=O)(=O)c1ccc(F)cc1Br	nt	nt	nt	4	3
O=C(NN(c1ccccc1)c1ccccc1)c1ccc([N+](=O)[O-])o1	-14%	-4	-3	-89*	-6
C/C(=N/Nc1ccc(C(=O)O)cc1)c1ccc(O)c(O)c1O	-14%	2	2	-4	-34*
COC(=O)c1ccc(Cl)c(NC(=O)C2CCN(S(=O)(=O)Cc3ccccc3)CC2)c1	-17%	nt	nt	nt	nt
COc1ccc(/C=N/NC(=O)c2ccc(F)cc2)cc1CN1CCc2cc(OC)c(OC)cc2C1C (configuration not stated)	-10%	-91*	-88*	1	0
Cc1cccc(N/N=C/c2ccc(O)c(O)c2O)c1	-26%	-8	0	7	-69*
Oc1ccc2ccccc2c1CN1CCN(C/C=C/c2ccccc2)CC1	-12%	33	-80*	3	-4
COc1cc2oc3ccccc3c2cc1N(CC(=O)N(C)C)S(=O)(=O)c1ccc(C)cc1	-4%	7	nt	-9	0
SMILES	USP1-UAF1 inh	hERG WT inh	KCNH2 3.1 block	Giardia killer	FBPA coupling cs
CC(=O)N1CCC(C(=O)Nc2nnc(C(C)C)s2)CC1	nt	nt	nt	-20	nt
CCOC(=O)CN1C(=O)N[C@@H](c2ccccc2)[C@H](C(C)=O)[C@H]1C	-8%	-12	-82*	8	3
CC1(C)Cc2c(sc3c2c(N)nc(=S)n3Cc2ccc(Br)cc2)CO1	-2%	?	-104*	4	3
Cc1cc(N2CCN(C)CC2)nc2ccc(NC(=S)N3CCN(c4cccc(Cl)c4)CC3)cc12	-2%	-2	?	-81*	2
S=C(NCCCN1CCOCC1)N1CCN(c2nc(-c3ccccc3)cs2)CC1	-14%	16	-5	-9	-1
CCc1cc(C=NC2CCCCC2)c(O)s1	-12%	-135*	11	26	-10
COc1cc(OC)cc(C(=O)Nc2ccc(S(=O)(=O)N3CCCCC3c3cccnc3)cc2)c1 (configuration not stated)	-9%	nt	nt	nt	nt
Cn1nc(-c2ccccc2)nc1-c1ccccc1	15%	-10	-33	13	nt
c1ccc2c(NC3CCCC3)nnc(NC3CCCC3)c2c1	-9%	7	-82*	-2	0
CCC(C)N(C(=O)CCC(=O)Nc1cc(C)on1)C(C(=O)NC(C)(C)C)c1ccccc1Cl (configuration not stated)	-19%	-3	0	8	1
COc1ccccc1CNC(=O)CC(c1ccc(OC)c(OC)c1)N1Cc2ccccc2C1=O (configuration not stated)	-3%	nt	nt	nt	nt
CCCSc1ncc(Cl)c(C(=O)Nc2sc3c(c2C(=O)OC)CCCC3)n1	-12%	nt	nt	nt	nt
COc1ccccc1-c1cc(C(=O)Nc2cc(OC)c(OC)c(OC)c2)no1	-25%	nt	nt	nt	nt
COc1cc(OC)cc(-c2nnc(NC(=O)CCS(=O)(=O)c3ccccc3)o2)c1	-6%	1	-11	4	nt
O=c1cc2c(nn1Cc1cccc(Cl)c1)-c1ccccc1CC2	-14%	-11	-16	8	2
c1cc(C2CCCCC2)ccc1Oc1nc(N2CCOCC2)nc(N2CCOCC2)n1	1%	3	-71*	-5	1
CCCCC(CC)C(=O)Nc1cc(C(=O)NCCC)ccc1N1CCC2(CC1)CC(c1ccccc1)=NO2 (configuration not stated)	-8%	-109*	-94*	13	-2
CCOc1ccc(NC(=O)Cn2c(=O)nc(-c3ccccc3)c3ccccc32)cc1	1%	nt	nt	nt	nt
